TDP1 block – blocks human tyrosyl-DNA phosphodiesterase 1 | Q9NUW8 | Potency, µM (highest dose often 130 µM), inactives show at the top dose activity change, negative = inhibition, hits mostly inhibitors | recombinant TDP1, AlphaScreen DNA substrate cleavage | 350,000 compounds, 0.28% hits | AID 485290; also: potency is read from the fitted curve at half-maximal effect; % is scaled to controls: 0 for no effect and ±100 for the full control effect; nearly all actives have a fitted effect of over 40% in size
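Tdp1 1 nM final; 15 min RT w/ cpd; substrate 15 nM, 5 min; beads 10 ug/ml, 10 min; AlphaScreen read. Neg ctrl: no enzyme.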
DT40 TDP1 no CPT – qHTS for Inhibitors of human tyrosyl-DNA phosphodiesterase 1 (TDP1): qHTS in cells in absence of CPT; 420,000 compounds, 15% hits; Potency, µM (series often up to 46.2 µM), for the others: at the highest dose activity change, negative = growth inhibition, hits mostly inhibitors; DT40 Tdp1-/- hTDP1 cells, no CPT, ATP luminescence, 48 h; AID 686978, 2013; also: potency is read from the fitted curve at half-maximal effect; % is scaled to controls: 0 for no effect and ±100 for the full control effect; nearly all actives have a fitted effect of over 55% in size
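Stably hTDP1-transfected Tdp1-null chicken DT40 cells were treated with library compounds minus camptothecin and grown for at least 48 hr at 37 °C, after which cellular ATP was quantified by luminescence.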
DT40 TDP1 CPT – DT40-hTDP1 cell growth loss with CPT | chicken DT40 Tdp1-/-;hTDP1 cells + 20 nM CPT, ATP luminescence, 48 h | Potency, µM (top dose mostly 46.2 µM), for inactives: top-dose activity change, negative = growth inhibition, usual class: inhibitors | 420,000 compounds, 12% hits | AID 686979; also: potency is read from the fitted curve at half-maximal effect; % is scaled to controls: 0 for no effect and ±100 for the full control effect; nearly all actives have a fitted effect of over 55% in size
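Cell growth measured by CellTiter-Glo luminescence after a minimum 48 h, 37 C compound exposure with 20 nM CPT in Tdp1-knockout DT40 cells stably expressing hTDP1, seeded 400/well; qHTS titration format.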
IL-1B inflam inh – blocks inflammasome-driven IL-1 beta release; AID 743279; activity change, % at 57.5 µM; 360,000 compounds, 4.7% hits; THP-1 LPS/ATP IL-1B secretion, AlphaLISA, 16 h; stronger effect = lower value; in the data active = activity change below about -50%; inconclusive = mostly about -30% to -49%; also: % is scaled to controls: 0 for no effect and ±100 for the full control effect
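Secreted IL-1B measured by AlphaLISA bead assay after 16 h compound exposure of THP-1 cells; compounds (final up to 57.5 uM) added 1 h before LPS (250 ng/mL) and ATP (1.25 mM) stimulation; lower signal means less secretion.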
TGFb inhibitor – blocks TGF-b signaling | HepG2 CAGA-GFP TGF-b/SMAD3 reporter, GFP fluorescence, 18 h; TGF-beta stimulated, 500 pg/mL final | Potency, µM (top dose mostly 46.1 µM), for inactives: at the highest dose activity, negative = inhibition, actives largely listed as inhibitors | 410,000 compounds, 1.2% hits | AID 588855; also: potency is read from the fitted curve at half-maximal effect; % is scaled to controls: 0 for no effect and ±100 for the full control effect; nearly all actives have a fitted effect of over 65% in size
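HEPG2 CAGA-GFP cells (1000/well, DMEM with 1% FBS) were pre-incubated 2 h at 37 degrees C, given compound by pin tool, then stimulated with TGF-beta at 500 pg/mL final for 18 h before per-cell GFP fluorescence imaging.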
HepG2 viability – counter-screen for TGF-b inhibitors: cytotoxicity in HepG2 cells; HepG2 CAGA-GFP viability, ATP luminescence, 18 h; Potency, µM (titrated, usually from 46.1 µM), for inactives: top-dose activity change, negative = cytotoxicity, actives largely listed as cytotoxic; 410,000 compounds, 0.76% hits; AID 588856; also: potency is read from the fitted curve at half-maximal effect
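HepG2 CAGA-GFP cells (1000/well, DMEM with 1% FBS) received compound, then TGF-beta at 500 pg/mL final, and were incubated 18 hours at 37 degrees C. Viability was read by CellTiter-Glo luminescence. Media-only wells were set as complete cell-killing and DMSO as no toxicity.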
Starred values were filed as active, the others as inactive; ? = inconclusive; / = not tested or not shown. In the library only some 19% were active in any assay of this set; here they are far more common. Unless noted, calls follow the shape of the dose curve; as a rule, active = well fitted curve in the direction sought with a large enough effect; inconclusive = small, poorly fitted or top-dose-only effect, or another doubt; inactive = no such curve, though single readings can be large; an effect the other way counts as inactive or inconclusive.

SMILES | TDP1 block | DT40 TDP1 no CPT | DT40 TDP1 CPT | IL-1B inflam inh | TGFb inhibitor | HepG2 viability
CC(C)C[C@H](NC(=O)[C@H]1O[C@@H]1C(=O)O)C(=O)NCCCCN=C(N)N | 11% | / | / | / | / | /
CCN(c1cc(C)cc(C)c1)S(=O)(=O)c1nnc(NC(=O)C2CCCCC2)s1 | 4% | 12µM* | 21µM* | / | -19% | 0%
Cc1cccc(CSc2nc(N)c(C#N)c(-c3cccs3)c2C#N)c1 | 0% | ? | ? | -54* | -22% | -32%
O=C(Cc1ccc(-c2ccccc2)cc1)NCc1cccnc1 | -2% | 6.5µM* | 2.9µM* | 12 | -13% | -11%
COc1ccc(C2CC(c3ccccc3)=NN2S(=O)(=O)c2ccccc2)cc1 (centres undefined) | / | 4.6µM* | 7.3µM* | 0 | ? | -5%
Cc1sc2nc(CN3CCCC3)nc(N3CCN(S(=O)(=O)c4cccs4)CC3)c2c1C | 9% | 18µM* | ? | ? | 1% | -31%
COc1ccc(C)cc1N/C(N)=N/c1nc(C)cc(C)n1 | 9% | 16µM* | 21µM* | -98* | ? | -23%
Cc1cc(C)c2nc(N(CCCN(C)C)C(=O)C3=COCCO3)sc2c1 | 8% | 21µM* | 16µM* | ? | -9% | -64%
C#CCOCCOCCOCCNc1nc(N2CCN(C(=O)C([C@@H](C)O)n3cc([C@@H](N)CCCCN)nn3)CC2)nc(N2CCN(C(=O)[C@H](CCCN=C(N)N)n3cc(C(N)[C@@H](C)CC)nn3)CC2)n1 (some centres undefined) | 0% | 1% | 31% | 11 | -1% | 5%
CC(C)NC(=O)NC(=O)CSc1nnc(COc2ccccc2F)n1C(C)C1CC2CCC1C2 (centres undefined) | 5% | 10µM* | 10µM* | -52* | ? | -106%
Cn1cnnc1SCC(=O)Nc1ccc(C#N)cc1 | 2% | 1% | -2% | / | -23% | -4%
CCOCCCN(Cc1ccco1)C(=O)c1cc2c(s1)-c1c(C)cccc1OC2 | / | 23µM* | ? | / | ? | -13%
COc1ccc(CCNc2nc3c(-c4cccc(C)c4)nnn3c3ccccc23)cc1OC | 4% | -3% | 22% | / | -9% | -17%
Cc1ccc(NC(=O)CCNS(=O)(=O)c2ccc3c(c2)CCC(=O)N3)cc1C | -3% | 18% | 6% | 24 | 10% | -6%
C[C@H](NC(=O)c1ncn(C)c1C(=O)N[C@@H](C)c1ccccc1)c1ccccc1 | 0% | -30% | -28% | 7 | 0% | 0%
O=C(NCCN1C(=O)S/C(=C\c2ccc(Cl)c(Cl)c2)C1=O)C1COc2ccccc2O1 (centres undefined) | 4% | ? | ? | -56* | ? | -2%
CC(=O)Nc1ccc(NC(=O)C(C)OC(=O)C2CCN(S(=O)(=O)c3ccccc3C(F)(F)F)CC2)cc1 (centres undefined) | 0% | -25% | -20% | 15 | -10% | -2%
CN(C)c1ccc(NC(=O)CSC2=Nc3ccccc3C3=NC(CCC(=O)NCc4cccs4)C(=O)N23)cc1 (centres undefined) | 9% | ? | ? | / | -6% | -22%
O=C(Nc1ccc(/C=C/c2nc3ccccc3o2)cc1)c1ccc(F)cc1 | 1% | ? | 21µM* | 15 | 17% | -2%
CCCCCNC(=O)CCn1c(=O)[nH]c2ccccc2c1=O | -3% | ? | ? | / | ? | -24%
O=C(Cn1c(=O)n(Cc2nc(-c3ccccc3)no2)c(=O)c2ccccc21)Nc1cccc(C(F)(F)F)c1 | 6% | 21µM* | ? | / | ? | -37%

From PubChem BioAssay
